# Measurements published in PMC7862700, “An all-to-all approach to the identification of sequence-specific readers for epigenetic DNA modifications on cytosine”.
# Columns and labels:
# Assay in all cases: DAPPL (digital affinity profiling via proximity ligation, sequencing); 10 mM Tris-HCl pH 7.5, 50 mM NaCl, 1 mM DTT, 4% glycerol, room temperature, 30 min; GST-TFs on glutathione beads, 16-mer random dsDNA library, 0.1% formaldehyde crosslink after washing; high values mean tight binding
# FLI1 = target: T1, FLI1 (Homo sapiens, UniProt Q01543 1-452); details: protein: recombinant; tags: N-terminal GST; dsDNA, one strand shown
# T1 sequence: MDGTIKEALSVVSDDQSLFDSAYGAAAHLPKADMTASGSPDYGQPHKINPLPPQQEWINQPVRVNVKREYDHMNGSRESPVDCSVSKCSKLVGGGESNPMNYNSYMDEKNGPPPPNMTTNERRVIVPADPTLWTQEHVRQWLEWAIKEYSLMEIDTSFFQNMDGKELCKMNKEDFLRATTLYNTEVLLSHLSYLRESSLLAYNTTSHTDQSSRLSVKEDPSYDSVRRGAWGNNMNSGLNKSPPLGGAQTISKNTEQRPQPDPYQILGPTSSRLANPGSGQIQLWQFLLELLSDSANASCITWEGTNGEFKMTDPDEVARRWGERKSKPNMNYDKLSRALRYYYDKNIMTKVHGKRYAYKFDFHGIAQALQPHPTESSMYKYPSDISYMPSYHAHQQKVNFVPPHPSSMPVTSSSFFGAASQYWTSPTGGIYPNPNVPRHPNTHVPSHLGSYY
# In short: (§1)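 GST fusions of human transcription factors were expressed in yeast and captured with glutathione beads. Once given DNA barcodes and pooled alongside a tag-only sample, they were incubated for 30 min at room temperature with 200 nmole of a random double-stranded 16-mer DNA library in Tris/NaCl/DTT/glycerol buffer, then washed, crosslinked (0.1% formaldehyde), proximity-ligated, PCR-amplified and sequenced on an Illumina NextSeq500. The binding signal of each hexamer is its read frequency for a factor divided by its frequency for the tag-only sample.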
# ELK1 = target: T2, ELK1 (Homo sapiens, UniProt P19419 1-428); details: protein: recombinant; tags: N-terminal GST; dsDNA, one strand shown
# T2 sequence: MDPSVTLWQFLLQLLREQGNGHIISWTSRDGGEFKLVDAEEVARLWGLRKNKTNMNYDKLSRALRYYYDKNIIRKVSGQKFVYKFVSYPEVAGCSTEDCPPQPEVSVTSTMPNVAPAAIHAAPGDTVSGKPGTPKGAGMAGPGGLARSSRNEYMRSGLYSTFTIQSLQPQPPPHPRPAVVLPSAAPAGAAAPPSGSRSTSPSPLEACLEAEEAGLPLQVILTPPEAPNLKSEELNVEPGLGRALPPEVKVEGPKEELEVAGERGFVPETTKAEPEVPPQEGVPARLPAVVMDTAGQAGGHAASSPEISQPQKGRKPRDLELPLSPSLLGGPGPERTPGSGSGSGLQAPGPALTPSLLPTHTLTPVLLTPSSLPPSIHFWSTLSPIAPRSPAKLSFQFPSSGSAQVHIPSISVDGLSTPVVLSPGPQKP
# In short: as §1
# GABPA = target: T3, GABPA (Homo sapiens, UniProt Q06546 1-454); details: protein: recombinant; tags: N-terminal GST; dsDNA, one strand shown
# T3 sequence: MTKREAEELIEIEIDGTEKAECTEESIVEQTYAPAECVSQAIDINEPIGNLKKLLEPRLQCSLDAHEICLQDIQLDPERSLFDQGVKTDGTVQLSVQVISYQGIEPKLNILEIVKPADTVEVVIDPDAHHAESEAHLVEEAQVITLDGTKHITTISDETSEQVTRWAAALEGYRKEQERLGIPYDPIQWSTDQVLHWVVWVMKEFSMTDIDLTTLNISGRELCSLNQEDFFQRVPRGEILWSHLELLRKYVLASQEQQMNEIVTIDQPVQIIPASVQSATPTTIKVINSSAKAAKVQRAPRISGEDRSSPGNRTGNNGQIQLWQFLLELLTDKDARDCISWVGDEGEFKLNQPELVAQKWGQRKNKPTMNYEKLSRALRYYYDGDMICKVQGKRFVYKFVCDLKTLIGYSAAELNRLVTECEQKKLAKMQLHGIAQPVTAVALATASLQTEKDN
# In short: as §1
# ERG = target: T4, ERG (Homo sapiens, UniProt P11308 1-479); details: protein: recombinant; tags: N-terminal GST; dsDNA, one strand shown
# T4 sequence: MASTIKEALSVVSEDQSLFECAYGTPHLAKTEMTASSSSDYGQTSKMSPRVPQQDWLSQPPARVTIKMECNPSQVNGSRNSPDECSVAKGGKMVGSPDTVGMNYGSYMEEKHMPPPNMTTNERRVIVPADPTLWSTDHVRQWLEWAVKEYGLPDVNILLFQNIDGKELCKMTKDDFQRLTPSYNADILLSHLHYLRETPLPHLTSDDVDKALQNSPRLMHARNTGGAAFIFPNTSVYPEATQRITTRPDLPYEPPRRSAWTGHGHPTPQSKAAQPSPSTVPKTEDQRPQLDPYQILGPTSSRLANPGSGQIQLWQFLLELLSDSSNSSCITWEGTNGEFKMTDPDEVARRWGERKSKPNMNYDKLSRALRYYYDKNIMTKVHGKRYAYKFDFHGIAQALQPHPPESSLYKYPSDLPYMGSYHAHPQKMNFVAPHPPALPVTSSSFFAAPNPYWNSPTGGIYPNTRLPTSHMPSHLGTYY
# In short: as §1
# ELF1 = ELF1 (Homo sapiens, UniProt P32519 1-619); details: protein: recombinant; tags: N-terminal GST; dsDNA, one strand shown
# In short: as §1
# EHF = target: T5, EHF (Homo sapiens, UniProt Q9NZC4 1-300); details: protein: recombinant; tags: N-terminal GST; dsDNA, one strand shown
# T5 sequence: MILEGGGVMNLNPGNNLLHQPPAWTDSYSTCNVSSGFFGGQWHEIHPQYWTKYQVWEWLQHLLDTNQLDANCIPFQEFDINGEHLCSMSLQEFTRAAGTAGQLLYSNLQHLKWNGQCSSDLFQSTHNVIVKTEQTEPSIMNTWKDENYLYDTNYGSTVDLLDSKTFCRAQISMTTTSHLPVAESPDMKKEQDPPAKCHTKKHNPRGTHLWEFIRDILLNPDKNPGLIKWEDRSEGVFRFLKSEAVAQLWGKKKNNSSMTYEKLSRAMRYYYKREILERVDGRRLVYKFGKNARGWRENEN
# In short: as §1
# SPI1 = SPI1 (Homo sapiens, UniProt P17947 1-270); details: protein: recombinant; tags: N-terminal GST; dsDNA, one strand shown
# In short: as §1
# SPIB = SPIB (Homo sapiens, UniProt Q01892 1-262); details: protein: recombinant; tags: N-terminal GST; dsDNA, one strand shown
# In short: as §1
# ELK3 = target: T6, ELK3 (Homo sapiens, UniProt P41970 1-407); details: protein: recombinant; tags: N-terminal GST; dsDNA, one strand shown
# T6 sequence: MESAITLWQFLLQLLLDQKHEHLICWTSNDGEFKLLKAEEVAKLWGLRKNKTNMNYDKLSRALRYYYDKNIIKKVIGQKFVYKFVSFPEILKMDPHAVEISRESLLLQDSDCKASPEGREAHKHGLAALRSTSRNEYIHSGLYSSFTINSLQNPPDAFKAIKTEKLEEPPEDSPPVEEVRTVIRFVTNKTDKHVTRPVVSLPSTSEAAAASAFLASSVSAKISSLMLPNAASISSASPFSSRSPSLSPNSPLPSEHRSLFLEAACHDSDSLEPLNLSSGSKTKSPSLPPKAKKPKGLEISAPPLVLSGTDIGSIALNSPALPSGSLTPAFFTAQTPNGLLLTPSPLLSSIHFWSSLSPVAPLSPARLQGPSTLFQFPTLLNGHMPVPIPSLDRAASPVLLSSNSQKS
# In short: as §1
# FEV = target: T7, FEV (Homo sapiens, UniProt Q99581 1-238); details: protein: recombinant; tags: N-terminal GST; dsDNA, one strand shown
# T7 sequence: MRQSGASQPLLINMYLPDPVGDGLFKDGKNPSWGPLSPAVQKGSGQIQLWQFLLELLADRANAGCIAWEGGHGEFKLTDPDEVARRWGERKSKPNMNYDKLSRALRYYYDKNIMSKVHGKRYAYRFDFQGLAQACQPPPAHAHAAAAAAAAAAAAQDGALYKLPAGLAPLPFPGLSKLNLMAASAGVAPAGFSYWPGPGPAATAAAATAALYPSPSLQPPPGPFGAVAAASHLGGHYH
# In short: as §1
# ETV5 = ETV5 (Homo sapiens, UniProt P41161 1-510); details: protein: recombinant; tags: N-terminal GST; dsDNA, one strand shown
# In short: as §1
# HSF1 = HSF1 (Homo sapiens, UniProt Q00613 1-529); details: protein: recombinant; tags: N-terminal GST; chain copies: 3; dsDNA, one strand shown
# In short: as §1
# SPIC = target: T8, SPIC (Homo sapiens, UniProt Q8N5J4 1-248); details: protein: recombinant; tags: N-terminal GST; dsDNA, one strand shown
# T8 sequence: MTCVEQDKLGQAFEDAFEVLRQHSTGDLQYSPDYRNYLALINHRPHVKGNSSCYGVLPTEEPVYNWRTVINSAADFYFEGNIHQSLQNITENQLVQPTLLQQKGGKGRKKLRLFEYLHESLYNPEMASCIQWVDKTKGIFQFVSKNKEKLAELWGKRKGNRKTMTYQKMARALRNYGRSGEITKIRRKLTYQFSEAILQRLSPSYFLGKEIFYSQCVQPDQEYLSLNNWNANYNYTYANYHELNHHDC
# In short: as §1
# ELF4 = ELF4 (Homo sapiens, UniProt Q99607 1-663); details: protein: recombinant; tags: N-terminal GST; dsDNA, one strand shown
# In short: as §1
# ELK4 = target: T9, ELK4 (Homo sapiens, UniProt P28324-2 1-405); details: protein: recombinant; tags: N-terminal GST; dsDNA, one strand shown
# T9 sequence: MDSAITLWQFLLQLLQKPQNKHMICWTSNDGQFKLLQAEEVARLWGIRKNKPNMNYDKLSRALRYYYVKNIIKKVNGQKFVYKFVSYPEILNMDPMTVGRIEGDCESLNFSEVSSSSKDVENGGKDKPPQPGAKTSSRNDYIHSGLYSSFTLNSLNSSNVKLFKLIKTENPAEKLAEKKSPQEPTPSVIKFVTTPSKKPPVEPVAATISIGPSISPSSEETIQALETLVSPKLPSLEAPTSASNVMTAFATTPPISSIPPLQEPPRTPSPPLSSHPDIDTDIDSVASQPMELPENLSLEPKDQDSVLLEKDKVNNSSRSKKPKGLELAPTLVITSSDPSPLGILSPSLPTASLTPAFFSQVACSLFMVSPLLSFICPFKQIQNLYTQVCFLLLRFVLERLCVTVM
# In short: as §1
# ETV2 = target: T10, ETV2 (Homo sapiens, UniProt O00321 1-342); details: protein: recombinant; tags: N-terminal GST; dsDNA, one strand shown
# T10 sequence: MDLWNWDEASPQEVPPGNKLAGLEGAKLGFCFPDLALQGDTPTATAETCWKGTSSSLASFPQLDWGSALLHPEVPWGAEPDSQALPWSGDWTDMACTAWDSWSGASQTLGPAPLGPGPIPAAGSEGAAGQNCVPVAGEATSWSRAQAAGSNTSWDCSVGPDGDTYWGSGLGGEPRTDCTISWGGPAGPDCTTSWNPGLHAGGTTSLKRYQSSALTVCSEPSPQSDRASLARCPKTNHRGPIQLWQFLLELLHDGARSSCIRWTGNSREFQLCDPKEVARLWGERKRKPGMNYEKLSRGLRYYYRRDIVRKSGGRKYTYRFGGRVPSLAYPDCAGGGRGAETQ
# In short: as §1
# ELF3 = target: T11, ELF3 (Homo sapiens, UniProt P78545 1-371); details: protein: recombinant; tags: N-terminal GST; dsDNA, one strand shown
# T11 sequence: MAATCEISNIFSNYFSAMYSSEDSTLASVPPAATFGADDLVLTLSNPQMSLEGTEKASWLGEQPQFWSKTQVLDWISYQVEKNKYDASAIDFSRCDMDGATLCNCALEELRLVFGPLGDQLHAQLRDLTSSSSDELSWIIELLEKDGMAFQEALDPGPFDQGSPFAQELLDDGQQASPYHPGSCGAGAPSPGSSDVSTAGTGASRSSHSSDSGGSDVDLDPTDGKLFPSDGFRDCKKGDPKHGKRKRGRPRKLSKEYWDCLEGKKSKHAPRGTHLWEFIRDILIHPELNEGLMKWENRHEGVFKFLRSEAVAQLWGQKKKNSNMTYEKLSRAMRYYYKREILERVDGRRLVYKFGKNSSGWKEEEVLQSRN
# In short: as §1
# CRX = CRX (Homo sapiens, UniProt O43186 1-299); details: protein: recombinant; tags: N-terminal GST; dsDNA, one strand shown
# In short: as §1
# ETV1 = ETV1 (Homo sapiens, UniProt P50549 1-477); details: protein: recombinant; tags: N-terminal GST; dsDNA, one strand shown
# In short: as §1
# ETV1, sequence (P50549 whole entry): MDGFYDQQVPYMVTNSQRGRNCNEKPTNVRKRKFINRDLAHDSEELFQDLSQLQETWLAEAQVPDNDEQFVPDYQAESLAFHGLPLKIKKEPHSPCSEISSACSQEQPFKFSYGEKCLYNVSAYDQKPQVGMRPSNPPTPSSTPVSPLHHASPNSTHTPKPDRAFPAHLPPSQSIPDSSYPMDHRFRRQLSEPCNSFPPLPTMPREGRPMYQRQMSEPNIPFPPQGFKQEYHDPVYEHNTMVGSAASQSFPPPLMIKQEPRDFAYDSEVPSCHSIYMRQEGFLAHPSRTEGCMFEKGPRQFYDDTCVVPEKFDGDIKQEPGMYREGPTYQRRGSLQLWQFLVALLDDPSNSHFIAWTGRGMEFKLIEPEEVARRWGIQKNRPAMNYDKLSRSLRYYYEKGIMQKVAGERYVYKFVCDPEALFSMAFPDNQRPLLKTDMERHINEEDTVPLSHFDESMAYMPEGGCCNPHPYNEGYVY
# ELF1, sequence (P32519 whole entry): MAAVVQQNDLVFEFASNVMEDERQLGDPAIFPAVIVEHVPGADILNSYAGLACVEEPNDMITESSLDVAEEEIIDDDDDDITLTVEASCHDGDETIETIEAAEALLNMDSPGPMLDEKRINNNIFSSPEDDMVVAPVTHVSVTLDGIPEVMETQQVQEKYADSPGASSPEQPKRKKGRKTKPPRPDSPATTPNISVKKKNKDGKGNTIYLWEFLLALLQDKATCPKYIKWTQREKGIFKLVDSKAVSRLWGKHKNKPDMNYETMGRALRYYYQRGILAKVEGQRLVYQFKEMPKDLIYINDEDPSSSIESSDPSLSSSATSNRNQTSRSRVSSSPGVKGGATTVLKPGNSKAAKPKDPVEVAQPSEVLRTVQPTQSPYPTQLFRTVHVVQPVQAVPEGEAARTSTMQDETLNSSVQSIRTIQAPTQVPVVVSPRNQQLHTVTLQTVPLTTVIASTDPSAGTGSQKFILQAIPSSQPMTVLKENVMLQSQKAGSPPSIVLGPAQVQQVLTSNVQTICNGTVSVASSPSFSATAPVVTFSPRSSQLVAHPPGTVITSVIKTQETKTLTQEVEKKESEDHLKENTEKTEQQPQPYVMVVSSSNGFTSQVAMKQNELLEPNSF
# SPIB, sequence (Q01892 whole entry): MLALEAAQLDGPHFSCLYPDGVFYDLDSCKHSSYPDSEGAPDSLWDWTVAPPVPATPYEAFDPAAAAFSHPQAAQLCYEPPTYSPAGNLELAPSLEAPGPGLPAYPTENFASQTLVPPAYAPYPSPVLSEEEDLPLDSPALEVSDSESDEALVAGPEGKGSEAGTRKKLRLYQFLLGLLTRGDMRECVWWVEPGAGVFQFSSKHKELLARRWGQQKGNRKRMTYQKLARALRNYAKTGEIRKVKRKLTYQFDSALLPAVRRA
# CRX, sequence (O43186 whole entry): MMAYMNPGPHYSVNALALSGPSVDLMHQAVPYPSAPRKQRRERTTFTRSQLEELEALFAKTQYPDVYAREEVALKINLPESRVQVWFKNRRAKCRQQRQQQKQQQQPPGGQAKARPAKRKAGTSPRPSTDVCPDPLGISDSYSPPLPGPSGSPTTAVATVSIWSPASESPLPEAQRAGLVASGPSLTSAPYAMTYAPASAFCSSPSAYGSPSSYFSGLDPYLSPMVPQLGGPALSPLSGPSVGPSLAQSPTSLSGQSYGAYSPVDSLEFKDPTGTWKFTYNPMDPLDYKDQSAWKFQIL
# ELF4, sequence (Q99607 whole entry): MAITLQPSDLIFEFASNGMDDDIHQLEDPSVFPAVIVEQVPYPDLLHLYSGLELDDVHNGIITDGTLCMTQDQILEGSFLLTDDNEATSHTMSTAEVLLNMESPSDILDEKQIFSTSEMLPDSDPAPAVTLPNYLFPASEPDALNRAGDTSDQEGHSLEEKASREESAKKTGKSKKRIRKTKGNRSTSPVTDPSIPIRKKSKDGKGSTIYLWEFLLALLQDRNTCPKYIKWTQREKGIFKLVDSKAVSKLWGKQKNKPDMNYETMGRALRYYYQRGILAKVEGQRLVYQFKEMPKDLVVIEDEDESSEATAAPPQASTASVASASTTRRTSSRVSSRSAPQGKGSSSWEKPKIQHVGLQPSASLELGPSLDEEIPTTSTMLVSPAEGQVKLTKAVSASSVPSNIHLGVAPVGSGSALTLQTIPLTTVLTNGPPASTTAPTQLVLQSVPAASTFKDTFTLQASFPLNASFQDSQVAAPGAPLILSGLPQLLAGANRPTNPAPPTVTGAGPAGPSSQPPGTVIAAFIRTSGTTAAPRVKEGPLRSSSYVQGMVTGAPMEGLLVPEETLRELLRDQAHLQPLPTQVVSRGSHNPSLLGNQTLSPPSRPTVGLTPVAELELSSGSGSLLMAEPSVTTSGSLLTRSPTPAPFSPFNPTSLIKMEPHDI
# ETV5, sequence (P41161 whole entry): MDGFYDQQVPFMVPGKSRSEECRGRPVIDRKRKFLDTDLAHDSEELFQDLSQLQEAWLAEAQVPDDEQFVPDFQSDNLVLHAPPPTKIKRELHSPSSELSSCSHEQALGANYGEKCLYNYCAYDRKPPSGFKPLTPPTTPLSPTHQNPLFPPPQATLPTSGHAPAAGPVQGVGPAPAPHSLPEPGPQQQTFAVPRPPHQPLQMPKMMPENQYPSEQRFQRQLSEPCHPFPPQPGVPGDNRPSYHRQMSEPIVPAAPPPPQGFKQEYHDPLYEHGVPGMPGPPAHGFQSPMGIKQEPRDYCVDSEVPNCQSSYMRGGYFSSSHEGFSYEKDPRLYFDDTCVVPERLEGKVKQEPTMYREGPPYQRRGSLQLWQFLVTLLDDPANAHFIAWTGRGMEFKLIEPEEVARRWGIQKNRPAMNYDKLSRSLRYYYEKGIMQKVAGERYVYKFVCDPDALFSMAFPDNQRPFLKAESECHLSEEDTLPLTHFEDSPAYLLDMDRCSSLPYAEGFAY
# HSF1, sequence (Q00613 whole entry): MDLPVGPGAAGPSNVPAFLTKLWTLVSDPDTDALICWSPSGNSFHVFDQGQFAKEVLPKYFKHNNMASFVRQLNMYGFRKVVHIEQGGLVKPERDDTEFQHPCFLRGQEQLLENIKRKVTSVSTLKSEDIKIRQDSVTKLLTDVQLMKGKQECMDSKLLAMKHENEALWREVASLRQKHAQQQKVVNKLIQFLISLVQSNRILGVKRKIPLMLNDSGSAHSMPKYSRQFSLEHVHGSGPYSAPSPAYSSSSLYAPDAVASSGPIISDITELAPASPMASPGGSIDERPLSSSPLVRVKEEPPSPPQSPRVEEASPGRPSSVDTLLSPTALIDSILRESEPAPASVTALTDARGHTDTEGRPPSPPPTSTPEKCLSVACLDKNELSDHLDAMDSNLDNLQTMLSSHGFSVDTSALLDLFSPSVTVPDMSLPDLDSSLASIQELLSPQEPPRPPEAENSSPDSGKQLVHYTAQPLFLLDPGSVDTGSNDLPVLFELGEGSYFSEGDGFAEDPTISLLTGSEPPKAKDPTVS
sequence,measurement,setting,value
ATGCCC,binding signal,FLI1,"1.38 fold enrichment (6-mer frequency, TF over GST control)"
same,binding signal,ELK1,"1.38 fold enrichment (6-mer frequency, TF over GST control)"
same,binding signal,GABPA,"1.33 fold enrichment (6-mer frequency, TF over GST control)"
same,binding signal,ERG,"1.28 fold enrichment (6-mer frequency, TF over GST control)"
same,binding signal,ELF1,"1.32 fold enrichment (6-mer frequency, TF over GST control)"
same,binding signal,EHF,"1.26 fold enrichment (6-mer frequency, TF over GST control)"
same,binding signal,SPI1,"1.2 fold enrichment (6-mer frequency, TF over GST control)"
same,binding signal,SPIB,"1.23 fold enrichment (6-mer frequency, TF over GST control)"
same,binding signal,ELK3,"1.2 fold enrichment (6-mer frequency, TF over GST control)"
same,binding signal,FEV,"1.34 fold enrichment (6-mer frequency, TF over GST control)"
same,binding signal,ETV5,"1.28 fold enrichment (6-mer frequency, TF over GST control)"
same,binding signal,HSF1,"1.19 fold enrichment (6-mer frequency, TF over GST control)"
same,binding signal,SPIC,"1.54 fold enrichment (6-mer frequency, TF over GST control)"
same,binding signal,ELF4,"1.33 fold enrichment (6-mer frequency, TF over GST control)"
same,binding signal,ELK4,"1.36 fold enrichment (6-mer frequency, TF over GST control)"
same,binding signal,ETV2,"1.26 fold enrichment (6-mer frequency, TF over GST control)"
same,binding signal,ELF3,"1.34 fold enrichment (6-mer frequency, TF over GST control)"
same,binding signal,CRX,"1.12 fold enrichment (6-mer frequency, TF over GST control)"
same,binding signal,ETV1,"1.31 fold enrichment (6-mer frequency, TF over GST control)"
